Bioassay records (PubChem BioAssay)
Gal4-VP16 FLuc – counter-screen for ROR gamma inhibitors: Gal4-VP16 reporter | actives 3.5% (n = 310,000) | Drosophila S2 Gal4-VP16 UAS-luciferase, luminescence, 20 h | Potency, µM (titrated, usually from 53.6 µM), without a hit: top-dose activity, negative = inhibition, usual class: inhibitors;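 note: Gal4-VP16 expression switched on by copper sulfate through the metallothionein promoter; % is set by controls: 0 for no effect and ±100 for the full control effect; nearly all actives have a fitted effect of over 50% in size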
ATXN viability – viability counter-screen for ATXN expression inhibitors | S2 cells (HEK-293 line with an ATXN2-luciferase reporter) viability, CellTiter-Fluor protease fluorescence, 24 h | actives 0.49% (n = 400,000) | Potency, µM (doses to about 56.7 µM), most hits filed as cytotoxic; note: nearly all actives have a fitted effect of over 40% in size
ATXN2 expr inh – reduces ATXN2 reporter expression in HEK-293 cells | HEK-293 ATXN2-luciferase reporter, luminescence, 24 h | Potency, µM (series often up to 57 µM), for inactives: at the highest dose activity change, negative = inhibition, hits mostly inhibitors | actives 0.72% (n = 360,000) | AID 1745845; note: % is set by controls: 0 for no effect and ±100 for the full control effect; nearly all actives have a fitted effect of over 55% in size
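ATXN2-luciferase reporter cells (luciferase flanked by upstream and downstream ATXN2 gene portions) were treated 24 h at 37 °C with compounds at up to 57 uM. SteadyGlo luminescence gave expression; GF-AFC fluorescence gave viability.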
TGFb inhibitor – TGF-b pathway inhibition; HepG2 CAGA-GFP TGF-b/SMAD3 reporter, GFP fluorescence, 18 h; TGF-beta stimulated, 500 pg/mL final; Potency, µM (top dose mostly 46.1 µM), for inactives: at the highest dose activity, negative = inhibition, most hits filed as inhibitors; actives 1.2% (n = 410,000); AID 588855; note: % is set by controls: 0 for no effect and ±100 for the full control effect; nearly all actives have a fitted effect of over 65% in size
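Cell-based qHTS in HEPG2 carrying a CAGA-GFP Smad reporter; compounds added before 500 pg/mL final TGF-beta, 18 h incubation at 37 degrees C, GFP fluorescence quantified per cell by imaging cytometry.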
HepG2 tox – HepG2 cytotoxicity, counter-screen for TGF-b inhibitors; actives 0.76% (n = 410,000); AID 588856; Potency, µM (highest dose often 46.1 µM), inactives show at the highest dose activity change, negative = cytotoxicity, hits mostly cytotoxic; HepG2 CAGA-GFP viability, ATP luminescence, 18 h
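CellTiter-Glo luminescence gave cytotoxicity after 18 hours at 37 degrees C. The cells were HepG2 CAGA-GFP in 1% FBS DMEM, stimulated with 500 pg/mL TGF-beta after compound addition. %Activity was normalised to no-cell wells (complete cell-killing) and DMSO (no toxicity), and curves were fitted and classified.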
RORgamma inh – inhibitors of mouse ROR gamma transcriptional activity; Potency, µM (highest dose often 53.6 µM), for the others: at the top dose activity change, negative = inhibition, actives largely listed as inhibitors; Drosophila S2 Gal4-RORgamma UAS-luciferase reporter, 20 h; P51450; actives 5.4% (n = 310,000); note: % is set by controls: 0 for no effect and ±100 for the full control effect; nearly all actives have a fitted effect of over 60% in size
Target sequence (P51450 whole entry, looked up, the tested form may be a part): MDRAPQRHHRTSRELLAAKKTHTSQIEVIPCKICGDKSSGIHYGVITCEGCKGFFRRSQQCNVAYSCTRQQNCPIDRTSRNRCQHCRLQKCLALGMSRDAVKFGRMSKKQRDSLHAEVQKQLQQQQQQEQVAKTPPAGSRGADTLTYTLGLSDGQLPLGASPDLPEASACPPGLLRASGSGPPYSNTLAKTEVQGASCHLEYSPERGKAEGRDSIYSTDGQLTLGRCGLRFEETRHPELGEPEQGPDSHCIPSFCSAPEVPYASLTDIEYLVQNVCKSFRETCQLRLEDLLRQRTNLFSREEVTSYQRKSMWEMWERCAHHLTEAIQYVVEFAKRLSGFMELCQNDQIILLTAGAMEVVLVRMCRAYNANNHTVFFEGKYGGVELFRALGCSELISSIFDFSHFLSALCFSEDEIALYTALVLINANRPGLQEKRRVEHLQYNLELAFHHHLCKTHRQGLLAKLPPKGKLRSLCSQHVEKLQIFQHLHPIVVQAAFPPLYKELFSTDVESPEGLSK
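Drosophila Schneider cells stably carrying a metallothionein-driven Gal4 DBD–ROR gamma fusion and a UAS-Photinus luciferase reporter were exposed to compound for 1 hr, then induced with copper sulfate (700 uM final) for 20 hr at ambient temperature before luminescence reading.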
* marks the source's active call; other numbers are inactive results; i = inactive; ? = inconclusive; · = no result shown; [ ] = another dose, or the depositor's remark. Sampled rows, rich in hits. Any-hit rate of the full collection: about 6.3%. Calls come from the whole dose curve; as a rule, active = well fitted curve in the direction sought with a large enough effect; inconclusive = small, poorly fitted or top-dose-only effect, or another doubt; inactive = no such curve, though single readings can be large; an effect the other way counts as inactive or inconclusive. Potency is the fitted concentration of half-maximal effect.

SMILES	Gal4-VP16 FLuc	ATXN viability	ATXN2 expr inh	TGFb inhibitor	HepG2 tox	RORgamma inh
C/C(Cn1nc([N+](=O)[O-])cc1C)=N\NC(=O)c1ccc(O)cc1O	14µM*	i	4%	0%	14%	1.6µM*
O=C(O)c1ccccc1Nc1cc(Cl)c2nonc2c1[N+](=O)[O-]	·	i	0%	1%	7%	·
O=C(N/N=C/c1ccncc1)c1ccccc1	0%	i	6%	17%	-3%	34%
CC(C)c1nn2c(=O)cc(COC(=O)CNC(=O)c3ccccc3Cl)nc2s1	·	i	9%	?	-32%	·
O=S(=O)(Oc1ccc(Cl)cc1)c1ccccc1	0%	·	·	·	·	40%
O=C1c2ccccc2[C@@H]2C[C@@H](O)[C@H](Nc3ccccc3-c3ccccc3)CCN12	·	i	9%	1%	-9%	·
COc1cccc(-n2nnnc2SCC(=O)N2CCCc3ccccc32)c1	?	i	-3%	4%	-42%	20µM*
O=C(c1cnn2c1NC(=C1CC1)C=C2C(F)F)N1CCc2ccccc21	·	·	·	-17%	-39%	·
Fc1ccc(-n2c(-c3ccc4c(c3)OCO4)n[nH]c2=S)cc1Cl	?	i	57%	4%	9%	?
CCOc1ccccc1OCCCC(=O)Nc1cc(S(=O)(=O)N2CCCCC2)ccc1C	·	i	·	-8%	-19%	·
CC(C)COc1ccc(CNC(=S)N/N=C/c2ccc([N+](=O)[O-])cc2)cc1	4.5µM*	i	5%	-22%	-56%	1.4µM*
COc1ccc(-c2nc3ccccc3o2)cc1NC(=O)C(C)Oc1ccc(Cl)cc1Cl (centres undefined)	·	i	3%	-2%	3%	·
[N-]=[N+]=NC(c1ccccc1)C(NC(=O)c1cc(C(F)(F)F)cc(C(F)(F)F)c1)c1ccccc1 (centres undefined)	·	?	-14%	·	·	·
O=Cc1ccc(N2CCCC2)c([N+](=O)[O-])c1	2%	i	-25%[11.3 µM]	?	-3%	16%
CC(C)COc1cccc(C(=O)NC(=S)Nc2cccc(NC(=O)c3ccccc3Cl)c2)c1	5.6µM*	i	-9%	2%	-20%	6.3µM*
COc1ccc(C=CC(=O)Nc2ccccc2C(=O)O)cc1OC	·	·	0.97µM*	·	·	·
O=C(CNCc1ccccn1)Nc1ccc([N+](=O)[O-])cc1C(=O)Nc1ccccc1F	-19%	i	-23%	?	-13%	20µM*
CN(C)c1ccc(C(=S)N2CCCCCC2)cc1	-21%	i	11%	-6%	-56%	20µM*
CCCCCCCCC/C(=N\O)c1ccccn1	11µM*	?	?	-14%	-47%	3.5µM*
O=C(CCNc1ccccc1)c1cccc([N+](=O)[O-])c1	?	i	3%	-25%	-1%	?
Cc1cc2c(cc(C(=O)NCCCN3CCOCC3)n2Cc2ccc(Cl)cc2)o1	10µM*	i	-30%	?	-29%	?
O=C(Nc1cccnc1)c1cc2c(s1)-c1ccccc1OC2	-9%	i	·	?	-37%	4.5µM*
COc1cccc(C(=O)NC(=S)NCc2ccco2)c1	?	?	41%	-7%	-10%	14µM*
Cc1ccc(Cl)cc1-n1ncc2c(NC3CCCCCC3)ncnc21	·	?	?	11µM*	-33%	·
COc1ccc(-n2nc(C#N)c(Cl)cc2=O)cc1	13µM*	·	?	16µM*	18µM*	10µM*
Fc1ccc(CNC(=S)Nc2ccc(OC(F)F)cc2)cc1	?	i	·	?	-14%	11µM*
O=C(CSc1nnc(COc2ccccc2)o1)N1CCOCC1	-5%	i	·	10%	-2%	0.11µM*
C=C1C=C(C)n2ncc(C(=O)Nc3ccccc3C(=O)OC)c2N1	·	·	·	-1%	-1%	·
O=[N+]([O-])c1ccc(O)c(/C=N/Nc2ccc(Cl)nn2)c1	1.4µM*	?	?	?	-44%	1µM*
